Source: PubChem BioAssay (NCI)
This is part of a sample that, as a whole, favours compounds with a hit. Of some 83,000 tested, about 20% had one in any assay.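 Negative percent growth values reflect cell death: -40 means 40% of the cells present at the start died, and -100 means all died.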 Calls of active or inactive are those of the source. How the source made its calls: active means growth percent below 10; inactive means the rest.

Test system: HCT-15 colon
Test: NCI-60 one-dose screen, 48 h (100 = growth as untreated, 0 = no growth, -100 = all killed)
Settings: 10 µM unless noted

SMILES	growth
CC(C)(C)c1cc(-c2nc3ccc(N4CCN(CCO)CC4)cc3[nH]2)cc(C(C)(C)C)c1O	-14.4% (active)
Clc1ccc(/C=C/c2nc(N3CCOCC3)c3nc(Cl)c(Cl)cc3n2)cc1	94.3% (inactive)
CCOC(=O)/C=C\C(=O)NC(N)=O	99.9% (inactive)
CCC#CC[C@H]1C/C=C2/C(=O)C=C[C@@H]2C/C=C\CCCC(=O)O1	-6.01% (active)
O=C(Cc1c(F)cccc1Cl)Nc1ccc(S(=O)(=O)Nc2ncccn2)cc1	104% (inactive)
C=CCc1cc(Cl)cc2c(OC(C)=O)c(C(C)=O)c(-c3ccccc3)nc12	108% (inactive)
Cc1c(C(=O)NCc2ccccc2)[n+](=O)c2cc(F)ccc2n1[O-]	111% (inactive)
C=CCOc1cccc(/C=C/C(=O)c2sc(Nc3cccnc3)nc2C)c1	33.5% (inactive)
COc1ccc(C(=O)c2cc(OC)c(OC)c(OC)c2)cc1/C=C/C(=O)c1ccc2c(c1)OCO2	-22.6% (active)
CCN(CC)S(=O)(=O)c1ccc2[nH]c(=O)cc(C(=O)Nc3ccc(OC)cc3OC)c2c1	106% (inactive)
O=C(Nc1cc(C(F)(F)F)cc(C(F)(F)F)c1)Nc1ccc(OCc2nnc(-c3ccc(Cl)cc3)o2)c(F)c1	13.6% (inactive)
O=C1CCCCN1CCCCC#Cc1ccccc1C#Cc1ccccn1	94.7% (inactive)
COc1ccc2c(c1)C=CC(C#N)N2C(=O)c1ccccc1 (centres undefined)	9.74% (active)
CC1(C)OC2COC3(C(=O)O)OC(C)(C)OC3C2O1 (centres undefined)	98.8% (inactive)
COc1cc(C2C=C(C)N=C3SC(C)=NN32)cc(OC)c1OC (centres undefined)	95.8% (inactive)
O=C(/C=C/CN1CCOCC1)Nc1cc2c(Nc3cccc(Cl)c3F)ncnc2cc1OCCOC(F)F	69.2% (inactive)
Cc1oc2nc[nH]c(=O)c2c1C(=O)/C=C/c1ccc(Cl)cc1	19.9% (inactive)
CCn1cc(C2NC(=O)c3cc(F)ccc3N2)c2cccc(Cl)c21 (centres undefined)	9.89% (active)
CN(C)C/C=C/C(=O)Nc1cc2c(Nc3ccc(F)c(Cl)c3F)ncnc2cc1OCCOC(F)F	9.17% (active)
CC(=O)Nc1ccc2c(c1)/C(=C\C=C/c1ccc([N+](C)(C)C)cc1)c1ccccc1-2	89.1% (inactive)

SMILES	growth
c1ccc([P+](CCC[P+](c2ccccc2)(c2ccccc2)c2ccccc2)(c2ccccc2)c2ccccc2)cc1	101% (inactive)
COc1ccc2c(c1)NC(=O)CN2c1nc(C)nc2ccccc12	9.21% (active)
CCCCCC/C=C\CCCCCCCCOc1ccc(CCOP(=O)(O)OCC[N+](C)(C)C)cc1	85% (inactive)
O=C(Nc1ccc(I)cc1)c1cc([N+](=O)[O-])ccc1O	36.7% (inactive)
NC(=O)c1c(NC(=O)c2ccc3c(c2)OCO3)sc2c1CCC(=O)C2	-40.5% (active)
O=C(CNC(=O)c1cccc2ccccc12)Nc1ccccc1Oc1ccccc1	8.09% (active)
COC12CC(=O)C(C(C)=O)=C(O)C1(C)c1c(O)c(C)c(O)c(C(C)=O)c1O2 (centres undefined)	66.6% (inactive)
O=S(=O)(NCCCNc1nccc(-c2c(-c3ccccc3)nc3sccn23)n1)c1ccc(F)cc1	19.4% (inactive)
CCCCOc1nc2c(C)cccc2cc1C1CNC(=O)c2ccccc2N1 (centres undefined)	43.4% (inactive)
C=CCN=C1NC(=O)/C(=C/c2cc(C(C)(C)C)c(O)c(C(C)(C)C)c2)S1	42.1% (inactive)
Nc1nc(-c2ccccc2)cs1	106% (inactive)
CC[C@H](C)[C@@H]1NC(=O)[C@H]([C@@H](C)O)NC(=O)C(Cc2ccccc2)NC(=O)[C@@H]2CCCN2C(=O)C(C(C)C)NC(=O)C(Cc2ccccc2)NC(=O)CNC(=O)[C@@H]2CCCN2C1=O (some centres undefined)	77.2% (inactive)
CCN(CC)CCSc1c2ccc(Cl)cc2nc2ccc(OC)cc12	47.4% (inactive)
Cc1cc2c(C(C)C)c(O)c(O)c(C=NCCCCC(=O)O)c2c(O)c1-c1c(C)cc2c(C(C)C)c(O)c(O)c(C=NCCCCC(=O)O)c2c1O	34.7% (inactive)
COc1ccc(Cn2cc(COc3cc(/C=C/C(=O)c4cc(OC)c(OC)c(OC)c4)ccc3OC)nn2)cc1	38.5% (inactive)
Cc1ccc(C2=NN(c3ccc(S(=O)(=O)NC(=O)NCc4ccccc4)cc3)C(c3ccc(N(C)C)cc3)C2)c(C)c1 (centres undefined)	32.6% (inactive)
c1ccc2c(c1)Oc1ccccc1C2C1c2ccccc2Oc2ccccc21	93.3% (inactive)
COc1ccc(S(=O)(=O)Nc2cc(/C=C\c3cc(OC)c(OC)c(OC)c3)cc(OC)c2OC)cc1OC	24.1% (inactive)
COC1=CC(c2ccc[nH]2)=N/C1=C\c1[nH]c(C)c(CCCn2cc(CCCCCCCCC[C@@H]3Cc4cc(O)ccc4C4CC[C@]5(C)[C@@H](O)CC[C@H]5C43)nn2)c1C (some centres undefined)	35% (inactive)
